# In the supplement of paper PMC11417369:
# ± gives the standard deviation of the averaged measurements. The full ranking holds about 25,000 sequences; the median of “ln(normalized median fluorescence intensity)” is about 10, and the highest 2% start at about 12. The full list was thinned out, with the highest values kept by preference.
# Tested on: PfAP2-G AP2 domain (GST-tagged)
# Assay: gcPBM binding intensity (ln(normalized median fluorescence intensity)); higher = stronger DNA binding
# Procedure, shortened: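 Using an Agilent 4 × 180k array, primer-extended double-stranded 36-bp intergenic genomic probes and negative controls were exposed for 1 h to GST-fused P. falciparum DNA-binding domains expressed in E. coli. Binding was carried out in 1× PBS with 1% milk, 0.2 mg/ml BSA, 0.5% salmon testes DNA and 0.03% Triton X-100, and protein was detected with Alexa488 anti-GST antibody and a 488 nm scan. Binding intensity is the highest Masliner-normalised natural-log median intensity across replicate spots of either probe orientation.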
row,Sequence,gcPBM binding intensity (ln)
1,ATATATACATATATATGTACGTATATTTTTATTTCT [XGTACX_site6198],11.6 ± 1.1
2,TAAGTCGCCAAAAGGTGTACACATAATGCATTATCA [XGTACX_site8852],11.8 ± 0.79
3,ATATATGTATATTTATGTACGTATTCCTGTATAGTC [XGTACX_site5763],11.5 ± 0.85
4,AAAACAAATGAGTACACACACATAAAAGTTGAAAAT [CACACA_site6238],11.8 ± 1.3
5,GTATATATGTATATGTGTACACATATTCTTAACTCA [XGTACX_site309],11.6 ± 0.89
6,AATAAATAAATATATACACACATATATCTGTACATA [CACACA_site9034],10.9 ± 0.67
7,TATATTTTAAAATTATGTACATATATAGATAAATGT [XGTACX_site1349],11.3 ± 0.52
8,TTTAAACCTTAATATTGTACGCAAAAAAAAAAAGAA [XGTACX_site3757],11.6 ± 1
9,TTTTATTTACACAGTGGTACTATTAAAAATTAATGA [XGTACX_site6737],11 ± 0.7
10,ATACGAAGTACGTACACACACTTATATGTTACTAAA [CACACA_site7812],11.7 ± 1
11,AACATATTAATGTACACACACCCACGCACAAACAAA [CACACA_site7320],11.5 ± 0.91
12,AGTTATATGTACTACACACGTACACAAAATAAGATA [CACACA_site3719],11.6 ± 0.75
13,AAATGTGTTAATGTGCGTACACATATATATAATATT [XGTACX_site2792],11.7 ± 1.1
14,CATATATATTTTATTTGTACGTATAAAAAAACAAAA [XGTACX_site4253],11.5 ± 1.1
15,TATATATATATTTATACACACATTAGTGTATACATG [CACACA_site2950],10.3 ± 0.22
16,GATAAAATATGTTGCCGTACATATTCATATACTTAA [XGTACX_site4776],11 ± 0.62
17,ATATATATATATATATGTACGTAAACAAAAATTTAT [XGTACX_site6780],11.4 ± 0.91
18,ATATATGTATATATGTACATGAATATATAAAGAAAA [CACACA_negctrl_site315],11.1 ± 0.67
19,AATAAATATATGTACACACACAAATATATACATATC [CACACA_site1903],11.3 ± 0.63
20,TATATCATAAAAAATTGTACATATATATATTATATA [XGTACX_site6726],11 ± 0.69
21,CGATACTTTAGGTGTACACAAATATACATGAATGAG [CACACA_site5189],11.6 ± 0.84
22,ATAATAATATTGTGTACACAATAATTTGTCAAATCA [CACACA_site6019],11.7 ± 0.86
23,ATAAAAAAAAAAAAAAGTACACATATAAAAGTATTG [XGTACX_site8265],11.6 ± 0.91
24,TTTTTTTGCGCGGGAAGAATAAAATTTATAGAATAT [TGCATGCA_negctrl_site306],10.4 ± 0.36
25,AATTTATTTTTTTAATGTACATATGGTATAAATATA [XGTACX_site8012],11.3 ± 0.79

row,Sequence,gcPBM binding intensity (ln)
1,ATCTCTTAAATTTTACGTACTTATTTTATCTTCTTA [XGTACX_site8877],11.2 ± 0.67
2,TTTTTTTTTGGGTGTACACATGAATATATATTTTTT [CACACA_site5254],11.7 ± 0.95
3,TAAAAATTAAAGTGTACACATATATATATATATATA [CACACA_site4781],11.6 ± 0.97
4,GATAACAATATGTGTACACATTTATATCTCCACATA [CACACA_site5442],11.7 ± 0.83
5,TAATTGTACGCCAATACACACAGAATTATAATGTAG [CACACA_site6201],11.5 ± 1
6,ACATCATATTAAGAAAGTACAAAAAGAGAACATATA [XGTACX_site1268],11 ± 0.4
7,TAAAAATGGGTATGTACACACTTTATTTTTAATACA [CACACA_site5404],11.5 ± 0.92
8,ACTTATAAAATAACATGTACAAATATTTATTATATA [XGTACX_site133],11 ± 0.54
9,CACACCCACAAAAACACACACAAAGGTGTTCTTATA [CACACA_site1293],10 ± 0.13
10,CCTAAAAAAAAGAAATGATATACATATGTATATATA [GTGCAC_negctrl_site100],9.685 ± 0.064
11,ATATAAGATTTAAGAAGTACAATTATACAGTAGATC [XGTACX_site7501],11.4 ± 0.88
12,AAACTAACTCTAACATGTACATATATATATATATAT [XGTACX_site6949],11.1 ± 0.66
13,TTTTTTTTTTTTTTTTTTATATTTCATAATTTCATT [XGTACX_negctrl_site579],9.33 ± 0.71
14,CCCCATTTATCTTAAGCATGCCATGGTTTTAGATAT [TGCATGCA_site24],10.6 ± 0.42
15,AAACATGATTATTATAGTACAATTATAATTATTATA [XGTACX_site2590],10.8 ± 0.59
16,TTTTTTTTATTAGTGTGTACGCATTTATTTATACAT [XGTACX_site1599],11.7 ± 0.88
17,ATATATATTTATAGGTGTACAAAATACTATTTTAGG [XGTACX_site8499],11.3 ± 0.82
18,AATATATATTCATGTGTACACACAAAAAAAAATAAA [CACACA_site8690],11.6 ± 0.84
19,ATGTATGTAATAAAAAGTACATATGTTCATAATAAA [XGTACX_site842],11.4 ± 0.57
20,TCTTTGTACTTTCACATGTACACCCAAATGGAAATT [CACACA_negctrl_site1442],11.8 ± 0.87
21,TAGCGCATAAAAAAAAAAAAATATATACTAATAAAT [GTGCAC_negctrl_site276],9.57 ± 0.071
22,TATATGCATAATAACTGTACACAAATTGGGGTTGAT [XGTACX_site459],11.6 ± 0.63
23,TATTTTAACATTAGGTGTACATACAAAAATAAAAAT [XGTACX_site8577],11.6 ± 0.93
24,CGCATACACGGACACACACACACATATATATATATA [CACACA_site4520],11.3 ± 0.7
25,TGAAAATAATTATAGGTGCATAAACATACGGATCTT,10.21 ± 0.021

row,Sequence,gcPBM binding intensity (ln)
1,TTTTTAAAACATCACTGTACCCGTTATGGTGAACAT [XGTACX_site3483],11.7 ± 1.2
2,TACTACACACATTCATGTACTTGATAAATTAATGAT [XGTACX_site6444],10.9 ± 0.47
3,GATAAAGTAAAAATATGTACATATATATTTTAAGTT [XGTACX_site6439],11.4 ± 0.78
4,ATATTTATAATTTTTTGTACACATTTTTTAAAGATA [XGTACX_site1784],11.4 ± 0.9
5,CATTTTATTTTAATATGTACTTAAAGAAAAAAAATT [XGTACX_site7670],11.2 ± 0.82
6,CCATATATTTGGTATAGTACTTTTTATTTTATTTCA [XGTACX_site8933],11.1 ± 0.5
7,ATATATGACAAATGTAGTACAAATTATTGTATCATA [XGTACX_site3675],11.4 ± 0.76
8,ATAAAATAATTAATGGGTACATAATTAAATAAAGAG [XGTACX_site3309],11.3 ± 0.66
9,AAAAAATACTTATAAAGTACTAATATATATAAGCAG [XGTACX_site743],10.9 ± 0.48
10,AATATACACCCGTGTACACAAATATTTACAAAACGT [CACACA_site4786],11.7 ± 1.1
11,AATAGCCCATATGGAATACACACTGAAAATAAAAAA [CACACA_site3373],10.3 ± 0.26
12,TTTTTTATTAAAAGTAGTACACATGAAAAAAAAAAA [XGTACX_site5524],11.8 ± 1
13,TATTTTTTAAAAAAATGTCATAAAATTTCTTTTTTC [XGTACX_negctrl_site271],9.9
14,AAATAAAAAAGTAGTACACACTTCACGATATTTTTT [CACACA_site6015],11.6 ± 1
15,AGCGTATTATACTGACGTACATTTTATGTAACTCCA [XGTACX_site2715],11.4 ± 1.1
16,TCGATATATAGACACACACACTTTTAATAATTAAAT [CACACA_site7726],10.2 ± 0.24
17,TACTTTTCATCTTCTTAACACACAAAAAAAAAAAAA [CACACA_site9290],10.1 ± 0.52
18,GTGTAGGCAAAAAGTTGTACGCCTAAAATCTATATA [XGTACX_site8912],11.7 ± 1.1
19,ACATATAATATAAAGTGTACAAGAAAATAAAAATAA [XGTACX_site1273],11.3 ± 0.77
20,TATATATACATATACACACACACACCCATATATATA [CACACA_site2246],10.1 ± 0.2
21,AATACATGAATATGTAGTACAGAAAAAAAAAATATA [XGTACX_site1945],11.7 ± 0.95
22,TAAGCCAAGGGATAAATAAAATAACAAAATGAAATC [GTGCAC_negctrl_site601],9.66 ± 0.36
23,AACAATTATTGTAATGCATGCACTGAATATAGAAAG [TGCATGCA_site889],10.2 ± 0.18
24,TCATTCATATGTTACACACACACACGCACATAAAAA [CACACA_site7514],10.5 ± 0.35
25,AAAAATATATTATATGTACACACAAAATTAAGGGAT [CACACA_site8384],11.5 ± 0.83

row,Sequence,gcPBM binding intensity (ln)
1,TTCCCCCCCAGACACACACACACATACATACCACAT [CACACA_site2305],11.8 ± 0.84
2,AAATAAAAGTTCACCTGTACACACATATATATATGT [XGTACX_site3513],11.5 ± 0.66
3,AATATTTTGATGTGTACACATTAATACAGTTTTACA [CACACA_site5711],11.7 ± 0.91
4,GTATATTTTTAAAGGTGTACTTTTTTTTTTTTTTTT [XGTACX_site721],11.8 ± 1.1
5,TTTTAATTTTGTTGTTGTACAAATAACATGTGAGGG [XGTACX_site4401],11.2 ± 0.83
6,TTAAATACTAAAAAGTGTACACATACATAAAAAATT [XGTACX_site6261],11.7 ± 0.92
7,TGTACAAATATGTACACACACACATATTTATTTATA [CACACA_site6419],11.5 ± 0.95
8,ATATTAGAAATATGAATAGAAAGAATATATAAGTAT [CACACA_negctrl_site682],9.76 ± 0.37
9,AAAAAAAAAAAAAAAGGTACAGTAAAAAATTCCTCT [XGTACX_site5947],11.7 ± 0.98
10,GGTCTTATTTTTAGTAGTACAAATATAATATACATA [XGTACX_site6483],11.4 ± 0.83
11,TCTTACTAATTTATGGGGACTTATCACCTATTCAGT [CACACA_negctrl_site652],10.5 ± 0.23
12,TTCTGTGTGTATTGGCGTACAATTATTTTGCCTACA [XGTACX_site205],11.7 ± 0.83
13,TATTTATATAGGTATACACACATACAAATATGTAAA [CACACA_site7705],10 ± 0.28
14,ATATATATATATATATGTACTTATTTATTTTATATA [XGTACX_site8810],11.5 ± 1.1
15,TATATATATATATTGACACACATGTATTTCAATATT [CACACA_site2832],10.1 ± 0.21
16,AATAATACACAATTTTGTACGTATTTAAAATATATT [XGTACX_site45],11.3 ± 0.87
17,ATACATTCTAATACGTGTACATATATATATATATAT [XGTACX_site1881],11.4 ± 0.81
18,GTATATCACACATTTGCATGTTGTCAATAGTTTATC [TGCATGCA_site134],10.23 ± 0.014
19,TAATACATACACACATGTACATACAGAAATAAATAA [XGTACX_site3245],11.2 ± 0.81
20,TTTCATTTAGCTTTTACACACTATATATTATTGATT [CACACA_site16],9.82 ± 0.11
21,GGGGGCTTTTATAAAAGTACAAAATGAATAAAAATT [XGTACX_site2393],11.4 ± 0.97
22,GGGGGTAGGGGAAGAAGTACAATGATCACTACAGTA [XGTACX_site1169],11.9 ± 1.3
23,TTGTTCTATTTAAGTAGTACATACACACACATATAC [XGTACX_site8484],11.5 ± 0.71
24,TATTAAGTATTTTACGTACACACTTATAAATGTACA [CACACA_site3885],11.7 ± 0.82
25,TAAAAAAAAAGAAGCTGTACTAAAAAATTTATATTA [XGTACX_site7408],11.1 ± 0.81
